# Assay results published in PubChem BioAssay (NCATS).
# Several values for one entry are separate records, joined by “and”; a condition that tells them apart may be missing. Equal values may be shown once. Inconclusive results are not listed. Entries that show only a call come without a potency. Activity calls are given as the source filed them. Unless noted, the call rests on the fitted dose curve; in most records, active means well fitted inhibition curve with a large enough effect; inconclusive means small, poorly fitted or top-dose-only effect; inactive means flat fitted curve, though single readings scatter.
# Legend:
# [1] = target: Vitamin D3 receptor (Homo sapiens) (UniProt P11473); assay: qHTS assay for small molecule agonists of vitamin D receptor signaling (AID 588543; calls by dose curve)
# Method in brief: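 VDR-UAS-bla HEK293T cells, 2000/well, 2% charcoal-stripped FBS; compound titration 16 h at 37 C; CCF4 beta-lactamase ratio read. Normalized to 50 nM 1-alpha,25-dihydroxyvitamin D3 (100%) and DMSO; Hill fit gives EC50, efficacy.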
# [2] = qHTS assay for small molecule agonists of retinoid X receptor alpha signaling (AID 588544; calls by dose curve); settings: HEK293T RXRa-UAS-bla, beta-lactamase reporter, 18 h; 530 nm emission
# [3] = target: Retinoic acid receptor RXR-alpha (Homo sapiens) (UniProt P19793); assay: as above
# [4] = target: Thyroid hormone receptor beta (Homo sapiens) (UniProt P10828); assay: qHTS assay for small molecule agonists of thyroid hormone receptor beta signaling (AID 588545; calls by dose curve)
# Method in brief: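 Efficacy and EC50 values derive from Hill fits of qHTS titration data, normalized to 10 nM T3 and DMSO-only wells. HEK 293 reporter cells were stimulated for 18 hrs at 37 C, with beta-lactamase activity measured by CCF4 fluorescence.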
# [5] = qHTS assay for small molecule antagonists of retinoid X receptor alpha signaling (AID 588546; active means well fitted inhibition curve with a large enough effect in the signal ratio, with a control signal flat, not every such curve was filed as active; the % refers to the signal ratio;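 further: cells stimulated with 9-cis-retinoic acid as agonist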); settings: HEK293T RXRa-UAS-bla, beta-lactamase ratio, antagonist mode; measured here: W530 green channel, cytotoxicity proxy
# Method in brief: (§1)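 Beta-lactamase reporter inhibition, read as CCF4 fluorescence ratio (ex 405, em 460/530 nm) after 2 h at RT. HEK293T UAS-bla cells, 2500/well, were stimulated with 9-cis-RA at 500 or 100 nM final alongside test compound for 18 h at 37 C.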
# [6] = target: Retinoic acid receptor RXR-alpha (Homo sapiens) (UniProt P19793); assay: as above; settings: HEK293T RXRa-UAS-bla, beta-lactamase ratio, antagonist mode
# Method in brief: as §1
# [7] = target: Voltage-gated inwardly rectifying potassium channel KCNH2 (Homo sapiens) (UniProt Q12809); assay: qHTS Assay for Small Molecule Inhibitors of the Human hERG Channel Activity (AID 588834);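 further: lower thallium flux fluorescence means stronger hERG block; nearly all actives have a fitted effect of over 50% in size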; further: potency means the concentration at half of the fitted maximal effect
# Method in brief: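 Thallium serves as surrogate for K+ influx through BacMam-delivered hERG in U2OS cells. Compounds are added for about 10 minutes after dye loading; stimulation buffer then starts flux, monitored kinetically on FDSS.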
# [8] = target: Luciferin 4-monooxygenase (Photinus pyralis) (UniProt P08659); assay: Biochemical firefly luciferase enzyme assay for NPC (AID 624030); further: nearly all actives have a fitted effect of over 70% in size; further: potency means the concentration at half of the fitted maximal effect
# Method in brief: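 Direct inhibition of firefly luciferase enzyme (10 nM final, 50 mM Tris Acetate) assessed by luminescence within 5 minutes. Percent activity scaled between DMSO and PTC124 positive control, with concentration-effect curves classified by fit quality and response.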
# [9] = target: Thyroid hormone receptor beta (Homo sapiens) (UniProt P10828); assay: qHTS assay for small molecule antagonists of thyroid hormone receptor beta signaling (AID 588547; active means well fitted inhibition curve with a large enough effect in the signal ratio, with a control signal flat, not every such curve was filed as active; the % refers to the signal ratio;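 further: cells stimulated with 0.4 nM T3 agonist during compound exposure; series mostly up to about 77 µM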); settings: TR-UAS-bla HEK293, beta-lactamase ratio, antagonist mode, 18 h
# Method in brief: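 Inhibition of T3-driven (0.4nM final) beta-lactamase reporter activity was measured over 0.59 nM to 92 uM compound after 18 h at 37 C. The cells were GripTite HEK293 TR-UAS-bla in charcoal/dextran-stripped serum, with CCF4 ratio read-out and IC50 from Hill fits.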
# Sequence of Voltage-gated inwardly rectifying potassium channel KCNH2 (Homo sapiens) (Q12809 whole entry, looked up): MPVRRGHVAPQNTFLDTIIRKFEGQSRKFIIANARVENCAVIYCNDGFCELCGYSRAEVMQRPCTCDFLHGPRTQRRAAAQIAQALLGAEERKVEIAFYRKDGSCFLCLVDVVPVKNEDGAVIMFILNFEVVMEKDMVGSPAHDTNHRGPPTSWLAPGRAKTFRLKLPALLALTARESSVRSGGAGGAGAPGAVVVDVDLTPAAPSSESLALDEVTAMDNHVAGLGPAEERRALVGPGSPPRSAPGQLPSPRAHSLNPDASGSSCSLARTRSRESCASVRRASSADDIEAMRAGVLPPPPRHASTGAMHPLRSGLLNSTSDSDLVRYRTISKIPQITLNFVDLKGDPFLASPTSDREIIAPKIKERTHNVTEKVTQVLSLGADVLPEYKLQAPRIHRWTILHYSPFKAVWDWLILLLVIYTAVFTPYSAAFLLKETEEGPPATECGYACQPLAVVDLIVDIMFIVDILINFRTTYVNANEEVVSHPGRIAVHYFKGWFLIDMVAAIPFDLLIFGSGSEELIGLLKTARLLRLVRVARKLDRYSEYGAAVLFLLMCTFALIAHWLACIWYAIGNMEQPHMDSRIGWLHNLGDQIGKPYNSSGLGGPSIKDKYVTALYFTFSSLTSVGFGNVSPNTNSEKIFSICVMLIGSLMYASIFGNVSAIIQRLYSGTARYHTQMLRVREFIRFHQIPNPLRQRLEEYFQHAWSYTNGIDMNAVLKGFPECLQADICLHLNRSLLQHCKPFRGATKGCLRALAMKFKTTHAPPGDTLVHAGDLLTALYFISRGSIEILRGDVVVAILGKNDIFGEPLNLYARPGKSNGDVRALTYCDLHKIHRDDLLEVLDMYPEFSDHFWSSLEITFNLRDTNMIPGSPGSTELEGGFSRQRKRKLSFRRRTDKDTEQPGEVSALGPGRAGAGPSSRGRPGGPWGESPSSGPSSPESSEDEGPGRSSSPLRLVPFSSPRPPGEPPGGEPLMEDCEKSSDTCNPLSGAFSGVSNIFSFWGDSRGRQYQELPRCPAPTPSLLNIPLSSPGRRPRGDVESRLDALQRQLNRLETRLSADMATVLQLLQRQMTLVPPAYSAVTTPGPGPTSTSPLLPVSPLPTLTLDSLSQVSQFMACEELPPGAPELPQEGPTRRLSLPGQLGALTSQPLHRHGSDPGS
# Sequence of Thyroid hormone receptor beta (Homo sapiens) (P10828 whole entry, looked up): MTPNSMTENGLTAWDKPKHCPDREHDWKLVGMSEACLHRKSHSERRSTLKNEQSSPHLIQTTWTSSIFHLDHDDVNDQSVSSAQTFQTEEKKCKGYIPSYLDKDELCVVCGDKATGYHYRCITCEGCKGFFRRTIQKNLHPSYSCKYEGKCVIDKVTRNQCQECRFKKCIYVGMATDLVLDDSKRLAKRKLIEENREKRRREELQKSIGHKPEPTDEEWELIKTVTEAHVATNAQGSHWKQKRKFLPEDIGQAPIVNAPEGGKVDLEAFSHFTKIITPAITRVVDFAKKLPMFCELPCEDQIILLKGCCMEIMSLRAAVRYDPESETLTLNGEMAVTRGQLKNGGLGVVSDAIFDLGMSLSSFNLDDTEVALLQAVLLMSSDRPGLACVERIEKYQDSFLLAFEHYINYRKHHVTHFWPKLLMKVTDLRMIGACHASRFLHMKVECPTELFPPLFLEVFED
# Sequence of Retinoic acid receptor RXR-alpha (Homo sapiens) (P19793 whole entry, looked up): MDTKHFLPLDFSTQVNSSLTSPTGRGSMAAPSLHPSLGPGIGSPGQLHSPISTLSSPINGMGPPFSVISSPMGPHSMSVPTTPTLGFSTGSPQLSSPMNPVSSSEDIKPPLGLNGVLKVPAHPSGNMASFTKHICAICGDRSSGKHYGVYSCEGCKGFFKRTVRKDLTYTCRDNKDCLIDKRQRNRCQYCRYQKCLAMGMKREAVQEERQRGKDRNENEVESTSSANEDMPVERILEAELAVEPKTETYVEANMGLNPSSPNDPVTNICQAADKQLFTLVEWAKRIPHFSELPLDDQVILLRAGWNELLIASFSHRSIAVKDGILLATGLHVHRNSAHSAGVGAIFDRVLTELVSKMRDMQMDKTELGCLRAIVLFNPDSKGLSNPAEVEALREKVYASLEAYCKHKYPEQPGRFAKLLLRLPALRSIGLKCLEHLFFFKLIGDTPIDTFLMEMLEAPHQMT
# Sequence of Vitamin D3 receptor (Homo sapiens) (P11473 whole entry, looked up): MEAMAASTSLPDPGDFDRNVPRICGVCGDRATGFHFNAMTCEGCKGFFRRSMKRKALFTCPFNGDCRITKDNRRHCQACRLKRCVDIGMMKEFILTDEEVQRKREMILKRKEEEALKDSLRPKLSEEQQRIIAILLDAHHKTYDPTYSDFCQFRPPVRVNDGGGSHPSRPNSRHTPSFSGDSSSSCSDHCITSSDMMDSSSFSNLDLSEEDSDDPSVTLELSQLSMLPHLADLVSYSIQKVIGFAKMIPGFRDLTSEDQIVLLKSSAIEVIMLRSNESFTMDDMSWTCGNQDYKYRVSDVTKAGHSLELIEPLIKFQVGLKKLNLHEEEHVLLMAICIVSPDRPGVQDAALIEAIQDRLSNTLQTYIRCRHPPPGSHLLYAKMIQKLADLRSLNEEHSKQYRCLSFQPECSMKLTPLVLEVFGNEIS
# Sequence of Luciferin 4-monooxygenase (Photinus pyralis) (P08659 whole entry, looked up): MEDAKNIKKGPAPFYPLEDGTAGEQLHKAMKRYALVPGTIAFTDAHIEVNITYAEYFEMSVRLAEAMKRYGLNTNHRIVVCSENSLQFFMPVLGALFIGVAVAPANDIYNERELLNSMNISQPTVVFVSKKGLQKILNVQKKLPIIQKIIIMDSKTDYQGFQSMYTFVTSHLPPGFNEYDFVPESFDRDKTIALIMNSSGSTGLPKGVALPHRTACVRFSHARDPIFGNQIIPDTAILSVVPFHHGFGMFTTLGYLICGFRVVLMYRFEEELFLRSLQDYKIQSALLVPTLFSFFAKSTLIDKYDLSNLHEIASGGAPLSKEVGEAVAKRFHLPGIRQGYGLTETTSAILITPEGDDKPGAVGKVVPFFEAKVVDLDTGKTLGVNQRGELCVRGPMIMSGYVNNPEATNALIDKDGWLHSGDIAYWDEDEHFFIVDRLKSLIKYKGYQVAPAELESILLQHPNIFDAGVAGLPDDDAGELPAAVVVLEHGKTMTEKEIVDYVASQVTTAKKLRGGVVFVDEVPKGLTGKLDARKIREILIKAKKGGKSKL
compound,measurement,setting,value
Nc1cc(-c2ccncc2)c[nH]c1=O,outcome,[1],inactive
same,max response,[2],3.04%
same,outcome,[3],inactive
same,outcome,[4],inactive
same,max response,[5],-6.03%
same,max response,[6],-6.86% (inactive)
same,Potency,[7],inactive
same,Potency,[8],inactive
CC1(C)S[C@@H]2[C@H](NC(=O)[C@H](N)c3ccccc3)C(=O)N2[C@H]1C(=O)O,max response,[2],-24.6%
same,outcome,[3],inactive
same,max response,[5],-6.23%
same,max response,[6],-0.87% (inactive)
O=c1cc(-c2ccccc2)oc2ccccc12,outcome,[1],inactive
same,max response,[2],18.8%
same,outcome,[3],inactive
same,outcome,[4],inactive
same,max response,[5],-11.8%
same,max response,[6],-22.5% (inactive)
same,activity change % (negative = inhibition),[9],-4.06% (inactive) and 9.92% (inactive)
same,Potency,[7],inactive
same,Potency,[8],20.9 µM (active)
O=S(=O)(c1cccc2c(I)cccc12)N1CCCNCC1,Potency,[7],11.2 µM (active)
CC(C)OC(=O)c1cc(C(=O)OC(C)C)cc([N+](=O)[O-])c1,outcome,[1],inactive
same,max response,[5],-0.986%
same,max response,[6],-4.84% (inactive)
same,activity change % (negative = inhibition),[9],6.57% (inactive)
same,Potency,[8],inactive
O=C(O)/C=C\C(=O)O,outcome,[1],inactive
same,max response,[2],-5.8%
same,outcome,[3],inactive
same,outcome,[4],inactive
same,max response,[5],0.438%
same,max response,[6],2.25% (inactive)
same,activity change % (negative = inhibition),[9],-2.36% (inactive)
CC(C)NCC(O)COc1cccc2ccccc12 (centres undefined),outcome,[1],inactive
same,max response,[2],16.9% and 0.479%
same,outcome,[3],inactive
same,outcome,[4],inactive
same,max response,[5],8.19%
same,max response,[6],-18.2% (inactive)
same,activity change % (negative = inhibition),[9],-9.73% (inactive) and -17.8% (inactive)
CN1CCC[C@H]1c1cccnc1,outcome,[1],inactive
same,outcome,[4],inactive
same,activity change % (negative = inhibition),[9],-9.11% (inactive) and 5.66% (inactive)
same,Potency,[7],inactive
COC1=C(OC)C(=O)c2ccccc2C1=O,Potency,[7],inactive
O=C1CN(/N=C/c2ccc([N+](=O)[O-])o2)C(=O)N1,outcome,[1],inactive
same,outcome,[4],inactive
same,max response,[5],9.13%
same,max response,[6],25.9% (inactive)
same,Potency,[7],inactive
same,Potency,[8],inactive
CCCCCCCCCCCCCCCCCC(=O)O,max response,[2],13.3% and -12.8% and -7.59%
same,outcome,[3],inactive
same,max response,[5],-4.53% and -8.3% and -3.54%
same,max response,[6],-9.45% (inactive) and 1.81% (inactive) and 3.06% (inactive)
same,Potency,[7],inactive
same,Potency,[8],inactive
Oc1ccccc1O,outcome,[1],inactive
same,max response,[2],7.41%
same,outcome,[3],inactive
same,outcome,[4],inactive
same,activity change % (negative = inhibition),[9],-12.3% (inactive)
same,Potency,[7],inactive
O=C1O/C(=C/Br)CCC1c1cccc2ccccc12 (centres undefined),Potency,[7],5.62 µM (active)
COc1cc(CNC(=O)CCCC/C=C/C(C)C)ccc1O,outcome,[1],inactive
same,max response,[2],3.03% and 16.9%
same,outcome,[3],inactive
same,outcome,[4],inactive
same,max response,[5],9.1%
same,max response,[6],4.06% (inactive)
same,activity change % (negative = inhibition),[9],11.7% (inactive) and 10.6% (inactive)
same,Potency,[7],inactive
same,Potency,[8],inactive
NCCO,max response,[2],-11.3%
same,outcome,[3],inactive
same,max response,[5],-11.1%
same,max response,[6],21.6% (inactive)
same,activity change % (negative = inhibition),[9],-5.7% (inactive)
same,Potency,[7],inactive
same,Potency,[8],inactive
C=CCCCCCCCCC(=O)O,outcome,[1],inactive
same,max response,[2],-10%
same,outcome,[3],inactive
same,outcome,[4],inactive
same,max response,[5],-3.51%
same,max response,[6],-16.4% (inactive)
same,activity change % (negative = inhibition),[9],-5.71% (inactive)
same,Potency,[7],inactive
same,Potency,[8],inactive
N=C1N=C(N)c2cc3ccccc3cc21,outcome,[1],inactive
same,max response,[2],12.6%
same,outcome,[3],inactive
same,outcome,[4],inactive
same,max response,[5],-9.13%
same,max response,[6],48.9% (inactive)
same,activity change % (negative = inhibition),[9],8.6% (inactive)
same,Potency,[8],inactive
C[C@@H](NC(=O)/C(C#N)=C/c1ccc(O)c(O)c1)c1ccccc1,Potency,[7],inactive
C#CC1(O)CC[C@H]2[C@@H]3CCC4=CCCC[C@@H]4[C@H]3CC[C@@]21C (some centres undefined),Potency,[7],inactive
CC1CN(S(=O)(=O)c2cccc3cnccc23)CCN1 (centres undefined),Potency,[7],inactive
CC(=O)O[C@H]1C[C@@]2(C)[C@@H](C[C@@H](O)[C@H]3[C@@]4(C)CC[C@@H](O)[C@@H](C)[C@@H]4CC[C@@]32C)/C1=C(\CCC=C(C)C)C(=O)O,Potency,[7],inactive
NO,Potency,[7],inactive
O=C(O)CNC(=O)C(CS)Cc1ccccc1 (centres undefined),Potency,[7],inactive
CCCCC/C=C\CC(O)/C=C/c1cccc(CC(O)CCCCO)n1 (centres undefined),Potency,[7],inactive
COc1cccc2c1C(=O)c1c(O)c3c(c(O)c1C2=O)C[C@@](O)(C(=O)CO)C[C@@H]3O[C@H]1C[C@H](N)[C@H](O[C@@H]2CCCCO2)[C@H](C)O1,Potency,[7],inactive
O=c1[nH]c2cc([N+](=O)[O-])c([N+](=O)[O-])cc2[nH]c1=O,Potency,[7],inactive
CC(C)NC[C@H](O)COc1cccc2[nH]ccc12,Potency,[7],inactive
CC[C@H]1OC(=O)[C@H](C)C(=O)[C@H](C)[C@@H](O[C@@H]2O[C@H](C)C[C@H](N(C)C)[C@H]2O)[C@](C)(OC)C[C@@H](C)C(=O)[C@H](C)[C@H]2N(CCCCn3cnc(-c4cccnc4)c3)C(=O)O[C@]12C,Potency,[7],inactive
O=c1[nH]c2cc(Cl)c(Cl)cc2[nH]c1=O,Potency,[7],inactive
COc1ccccc1CNCCCCCCNCCCCCCCCNCCCCCCNCc1ccccc1OC,Potency,[7],inactive
CC(C)(C)NCC(O)COc1nsnc1N1CCOCC1 (centres undefined),Potency,[7],inactive
CC(=O)SCC[N+](C)(C)C,Potency,[7],inactive
COc1ccc(-c2cc(=S)ss2)cc1,Potency,[7],inactive
CN1CCc2ccccc2Cc2[nH]c3ccccc3c2CC1,Potency,[7],8.91 µM (active)
O=C(O)c1cc([N+](=O)[O-])ccc1NCCCc1ccccc1,Potency,[7],inactive
CCCSc1ccc2nc(NC(=O)OC)[nH]c2c1,Potency,[7],inactive
Nc1ccn([C@@H]2O[C@H](CO)[C@@H](O)[C@@H]2O)c(=O)n1,Potency,[7],inactive
C[N+](C)(C)CCOP(=O)(O)OP(=O)([O-])OC[C@H]1O[C@@H](n2ccc(N)nc2=O)[C@H](O)[C@@H]1O,Potency,[7],inactive
O=C(O)CCCC[C@@H]1CCSS1,Potency,[7],inactive
Fc1ccc(C(OCCCc2cnc[nH]2)c2ccc(F)cc2)cc1,Potency,[7],1.41 µM (active)
COc1ccccc1N1CCN(CCCCNS(=O)(=O)c2cccc3c(N(C)C)cccc23)CC1,Potency,[7],1.41 µM (active)
Cc1onc(-c2c(F)cccc2Cl)c1C(=O)N[C@@H]1C(=O)N2[C@@H]1SC(C)(C)[C@@H]2C(=O)O,Potency,[7],inactive
O=Nc1ccc2oc(=O)ccc2c1,Potency,[7],inactive
CC(C(=O)O)c1ccc(C(=O)c2ccccc2)s1 (centres undefined),Potency,[7],inactive
N[C@@H](CC(=O)O)C(=O)O,Potency,[7],inactive
O=C(/C=C/c1ccc(O)c(O)c1)OCCc1ccccc1,Potency,[7],inactive
C[N+](C)(CCCCCC[N+](C)(C)CCCN1C(=O)c2cccc3cccc(c23)C1=O)CCCN1C(=O)c2cccc3cccc(c23)C1=O,Potency,[7],inactive
O=C(Nc1cccc(C(=O)Nc2ccc(S(=O)(=O)O)c3cc(S(=O)(=O)O)cc(S(=O)(=O)O)c23)c1)Nc1cccc(C(=O)Nc2ccc(S(=O)(=O)O)c3cc(S(=O)(=O)O)cc(S(=O)(=O)O)c23)c1,Potency,[7],inactive
